Measured values as given in PubChem BioAssay AID2113 (National Center for Advancing Translational Sciences (NCATS), 2009).
Several values for one entry are separate records, joined by “and”; a condition that tells them apart may be missing. Identical values can stand only once. Inconclusive results are not listed. Activity calls are given as the source filed them. Calls follow the shape of the dose curve; as a rule, active = well fitted curve in either direction with a large enough effect; inconclusive = small, poorly fitted or top-dose-only effect; inactive = no such curve, though single readings can be large or run the other way.

biological target: Lysosomal alpha-glucosidase (Homo sapiens) (UniProt P10253); test: Confirmation of Inhibitors and Activators of Human alpha-Glucosidase From Spleen Homogenate; conditions: alpha-glucosidase enzyme activity; series mostly up to 60.5 µM; activity change, both directions: at the top concentration;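 as to Potency: fluorescence of 4-methylumbelliferone released from a fluorogenic glucopyranoside substrate at pH 5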; as to activity change, both directions: 0% is about no effect
Outline: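 Compounds titrated against spleen-homogenate alpha-glucosidase, pH 5.0, 1 mM 4-MU-glucoside substrate, 37 C for 40 min. Fluorescence after pH 10 stop, normalised to no-enzyme and enzyme controls; Hill-equation AC50.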
Potency is read from the fitted curve at half-maximal effect.

Structure (SMILES)	Potency	activity change, both directions
CCCN1CNc2c(c(=O)[nH]c(=S)n2CCc2ccc(OC)cc2)C1	14.1 µM (active)	–
O=c1oc2cc(O)ccc2cc1-c1nc2c(s1)CCc1ccccc1-2	31.6 µM (active)	–
Cc1ccc(S(=O)(=O)N2CCOCC2)cc1C	–	-0.759% (inactive)
COc1cc(C2c3cc4c(cc3C(OC3OC5COC(C)O[C@@H]5C(O)C3O)C3COC(=O)C23)OCO4)cc(OC)c1O (stereo not given in full)	25.1 µM (active)	–
CCCN1CNc2c(c(=O)[nH]c(=O)n2CCc2ccc(OC)c(OC)c2)C1	17.8 µM (active)	–
Cc1nnc(SCC(=O)Nc2nsc(-c3ccc(C(C)(C)C)cc3)n2)s1	–	-2.15% [at 31.5 µM] (inactive)
CC(=O)c1ccc(N2CCN(S(=O)(=O)c3ccc4c(c3)CC(=O)N4)CC2)cc1	1.03 µM [inhibitor] (active) and 520 nM [inhibitor] (active) and 2.06 µM [inhibitor] (active)	–
CC(=O)N1CCN(c2ccc(NS(=O)(=O)c3ccc4c(c3)CC(=O)N4)cc2)CC1	–	-25.7% [at 132 µM] (inactive)
CCC(C)N1CNc2c(c(=O)[nH]c(=S)n2-c2cccc(C)c2)C1 (stereo not given)	–	-1.63% [at 31.5 µM] (inactive)
OCC(CO)NC1C[C@](O)(CO)[C@@H](O)[C@H](O)[C@H]1O (stereo not given in full)	–	-99.6% [at 286 µM] (inactive)
CCC1C(=O)NCCN1Cc1nc(-c2ccc(C)s2)oc1C (stereo not given)	–	2.96% (inactive)
CN1CCN(S(=O)(=O)c2ccccc2)CC1	–	3.17% (inactive)
CC(=O)c1ccc(N2CCN(S(=O)(=O)c3ccc4c(c3)n(C)c(=O)n4C)CC2)cc1	–	0.0126% (inactive)
Cc1cccc(-n2c(N)cc(=O)[nH]c2=S)c1	–	1.33% [at 31.5 µM] (inactive)
Cc1sc(-c2cc3cc(Cl)ccc3oc2=O)nc1-c1ccccc1	–	6.22% (inactive)
CCOC(=O)c1cc2c(=O)n3cccc(C)c3nc2n(CCCOC)c1=NC(=O)c1cccnc1	–	7.03% [at 31.5 µM] (inactive)
COCCNS(=O)(=O)c1ccc2c(c1)n(C)c(=O)n2C	–	3.34% [at 31.5 µM] (inactive)
CCC1OC23CCCCC2C(C#N)(C(=N)O3)C1(C#N)C#N (stereo not given)	–	2.02% [at 31.5 µM] (inactive)

Structure (SMILES)	Potency	activity change, both directions
Clc1cc2c(cc1/C=C/c1ccc3ccccc3n1)OCO2	–	5.58% (inactive)
CCCN1CNc2c(c(=O)[nH]c(=S)n2-c2ccc(Cl)cc2)C1	–	-3.54% [at 31.5 µM] (inactive)
CCC(C)Nc1nc(-c2cccc(OC)c2O)nc2ccccc12 (stereo not given)	–	2.75% (inactive)
NC(=O)NN=C1c2cc(S(=O)(=O)N3CCOCC3)ccc2-c2ccc(S(=O)(=O)N3CCOCC3)cc21	–	-7.04% (inactive)
COc1cccc(S(=O)(=O)N2CCOCC2)c1	–	-0.379% (inactive)
Cc1cccn2c(=O)c(/C=C(\C#N)C(=O)NC3CCS(=O)(=O)C3)c(N3CCC(C)CC3)nc12 (stereo not given)	11.2 µM (active)	–
O=C(NC(C(=O)c1ccccc1)n1ccc(=O)[nH]c1=O)c1ccccc1 (stereo not given)	–	-4.26% [at 31.5 µM] (inactive)
CCc1sc(-c2cc3cccc(OC)c3oc2=O)nc1-c1cc(C)ccc1C	15.8 µM (active)	–
O=S(=O)(c1cccnc1)N1CCOCC1	–	-4.01% (inactive)
COc1ccc(CCn2c(N)cc(=O)[nH]c2=S)cc1OC	–	-3.28% [at 31.5 µM] (inactive)
O=C(Cn1c(=O)[nH]n(-c2ccccc2)c1=O)N1CCCc2ccccc21	–	0.235% [at 31.5 µM] (inactive)
CCC(C)NC(=O)CCC(=O)Nc1ccc2nc(N3CCOCC3)cc(C)c2c1 (stereo not given)	–	20.8% [at 31.5 µM] (inactive)
O=C1CC(N2CCN(c3cccc(C(F)(F)F)c3)CC2)C(=O)N1c1ccc(F)cc1 (stereo not given)	–	0.41% [at 31.5 µM] (inactive)
CCc1sc(-c2cc3ccc(O)cc3oc2=O)nc1-c1ccccc1	–	-3.17% (inactive)
Cn1c2c(c(=O)n(C)c1=O)CN(CC1CCCO1)CN2 (stereo not given)	–	6.19% [at 31.5 µM] (inactive)
O=C(c1cc2c(ccc3ccccc32)oc1=O)N1CCN(CCO)CC1	–	11.3% [at 31.5 µM] (inactive)
CCCN1CNc2c(c(=O)[nH]c(=S)n2CCc2cccc(C)c2)C1	35.5 µM (active)	–
